Compounds with a hit are over-represented: about 5.6% of the library has one in this group of screens.
CtBP-E1A inh: blocks the CtBP interaction with E1A. AlphaScreen GST-E1A/His-CtBP binding, 1536-well; active compounds read low. activity change, % (concentration not given with the values). 340,000 compounds, 0.49% hits; in the data active = activity change below about -65%; inconclusive = mostly about -30% to -63%
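AlphaScreen with 125 nM GST-E1A and 125 nM His-CtBP (5X stocks) in Tris pH 8.0, 300 mM NaCl, BSA, Tween 20, TCEP. Compounds preincubated 2 h at 37 deg C, then glutathione donor/nickel acceptor beads added for 1 h at 37 deg C in dark.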
Gal4-VP16 FLuc: Gal4-VP16 reporter inhibition counter-screen. Drosophila S2 Gal4-VP16 UAS-luciferase, luminescence, 20 h. Potency, µM (doses to about 53.6 µM), without a hit: top-dose activity, negative = inhibition, usual class: inhibitors. 310,000 compounds, 3.5% hits;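 note: Gal4-VP16 expression switched on by copper sulfate through the metallothionein promoter; potency is the fitted concentration of half-maximal effect; nearly all actives have a fitted effect of over 50% in size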
RORg inh: blocks mouse ROR gamma transcriptional activity; Potency, µM (titrated, usually from 53.6 µM), for the others: at the highest dose activity change, negative = inhibition, usual class: inhibitors; Drosophila S2 Gal4-RORgamma UAS-luciferase reporter, 20 h; P51450; 310,000 compounds, 5.4% hits; AID 2551; note: potency is the fitted concentration of half-maximal effect; nearly all actives have a fitted effect of over 60% in size
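Read-out: Photinus luciferase luminescence; inhibitors lower reporter signal. Insect Schneider cells with Gal4-ROR gamma fusion under metallothionein promoter, UAS reporter; 700 uM final copper sulfate induction, 20 hr, ambient temperature.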
Six1-Eya2 inh: inhibitors of human Six1/Eya2 interaction; Q15475+O00167; AlphaScreen GST-Six1/His-Eya2 binding, biochemical; active compounds read low; activity change, % (concentration not given with the values); 360,000 compounds, 0.56% hits; AID 651725; in the data active = activity change below about -65%; inconclusive = mostly about -30% to -63%
Target sequence (O00167 whole entry, looked up): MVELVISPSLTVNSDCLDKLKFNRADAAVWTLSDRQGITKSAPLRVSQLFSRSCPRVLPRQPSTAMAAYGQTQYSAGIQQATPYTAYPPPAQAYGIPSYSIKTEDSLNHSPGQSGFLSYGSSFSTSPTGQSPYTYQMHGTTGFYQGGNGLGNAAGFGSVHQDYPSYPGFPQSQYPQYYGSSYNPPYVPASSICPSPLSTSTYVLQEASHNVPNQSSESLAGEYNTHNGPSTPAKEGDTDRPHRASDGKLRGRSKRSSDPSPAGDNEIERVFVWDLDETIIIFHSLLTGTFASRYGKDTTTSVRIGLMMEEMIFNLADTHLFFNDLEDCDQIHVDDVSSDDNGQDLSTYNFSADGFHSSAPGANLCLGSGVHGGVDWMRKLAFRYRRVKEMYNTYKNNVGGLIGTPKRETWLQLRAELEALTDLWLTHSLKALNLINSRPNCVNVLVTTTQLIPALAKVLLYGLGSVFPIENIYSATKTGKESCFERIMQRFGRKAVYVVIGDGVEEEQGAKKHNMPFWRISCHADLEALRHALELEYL
Target sequence (Q15475 whole entry, looked up): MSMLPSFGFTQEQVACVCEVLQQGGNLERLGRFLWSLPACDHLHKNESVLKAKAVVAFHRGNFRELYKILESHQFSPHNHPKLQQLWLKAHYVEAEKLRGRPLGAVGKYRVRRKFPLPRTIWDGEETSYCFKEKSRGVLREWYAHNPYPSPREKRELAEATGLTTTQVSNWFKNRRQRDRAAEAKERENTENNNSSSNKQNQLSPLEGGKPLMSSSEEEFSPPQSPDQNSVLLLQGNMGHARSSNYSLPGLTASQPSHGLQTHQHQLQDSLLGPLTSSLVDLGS
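Homogeneous AlphaScreen proximity assay pairing GST-Six1 with His-tagged Eya2 (added as 5X mix: 250 nM and 500 nM) in 50 mM Tris pH 8.0, 300 mM NaCl, 1 mM TCEP. Glutathione donor and nickel acceptor beads; 1 h, 37 °C, dark.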
PKM2 act: activators of human pyruvate kinase M2 | P14618 | purified PKM2, Kinase-Glo ATP luminescence, activation; response scale: 0% is enzyme alone, no compound | Potency, µM (highest dose often 57.5 µM), inactives show at the top dose activation, actives largely listed as activators | 260,000 compounds, 0.34% hits; note: potency is the fitted concentration of half-maximal effect; nearly all actives have a fitted effect of over 55% in size
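Kinase-Glo luminescence reports ATP generated from ADP (0.1 mM) and PEP (0.5 mM) by purified hPK-M2 after 1 h at room temperature, pH 7.2 imidazole buffer; intermediate enzyme activity allows detecting inhibitors and activators.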
Starred values were filed as active, the others as inactive; ? = inconclusive; . = no result shown; [ ] = remark or other dose. Unless noted, calls come from the whole dose curve; as a rule, active = well fitted curve in the direction sought with a large enough effect; inconclusive = small, poorly fitted or top-dose-only effect, or another doubt; inactive = no such curve, though single readings can be large; an effect the other way counts as inactive or inconclusive. % is set by controls: 0 for no effect and ±100 for the full control effect.

SMILES | CtBP-E1A inh | Gal4-VP16 FLuc | RORg inh | Six1-Eya2 inh | PKM2 act
Cc1cccc(CN2CCN([C@@H](c3ccccc3)c3ccc(Cl)cc3)CC2)c1 | . | 1%[17 µM] | 8%[2.98 µM] | . | .
O=C(c1ccc2c(=O)n(Cc3ccc(Cl)cc3)c(=S)[nH]c2c1)N1CCOCC1 | 3 | 7.1µM* | 4µM* | -3 | .
COc1cc(NC(=S)Nc2ccccn2)cc(OC)c1 | 3 | 5.6µM* | 2.5µM* | 3 | -3%
CCOC(=O)C1=NN(C(=O)c2ccc(OC)cc2)C(O)(c2ccc(Cl)cc2)C1 (stereo not drawn) | -2 | ? | 10µM* | -5 | 10%
COc1ccc(O)c(CNn2c(-c3ccc(Br)cc3)nc3ccccc3c2=O)c1 | -4 | -6% | -2% | 7 | -14%
O=C1C=C(Nc2ccc(F)cc2)c2ccccc2C1=O | -3 | . | . | -19 | .
COc1ccccc1/C(C)=N/NC(=O)c1nnn(-c2nonc2N)c1C(C)C | -7 | -29% | 7.1µM* | 3 | .
Cc1nnc(NCC=Cc2ccccc2)s1 | -3 | . | . | -1 | .
CN1CCN(NC(=S)NC2CCCC2)CC1 | 8 | -15% | 0% | -1 | 2%
CCS(=O)(=O)c1ncc(Cl)c(C(=O)Nc2ccc(S(=O)(=O)N(C)c3ccccc3)cc2)n1 | -5 | 2.8µM* | 2.8µM* | 14 | .
Cc1ccc(C)c2[nH]c(=O)c(CCNC(=O)c3cc4ccccc4o3)cc12 | -3 | 13µM* | -59% | -3 | 2%
O=C(Oc1c(CN2CCOCC2)cc(Cl)c2cccnc12)c1ccccc1Cl | -91* | 3.5µM* | 0.71µM* | -93* | -3%
COC(=O)[C@H](Cc1ccccc1)NC(=O)N1CCN(c2ccc(F)cc2)CC1 | -1 | -22% | 43% | 0 | -2%
Cc1ccc(NC(=S)Nc2ccc(S(=O)(=O)Nc3ncccn3)cc2)c(C)c1 | 0 | -19% | 13µM* | 2 | 0%
CCC(NC(=S)NC1CCCCC1)c1ccccc1 (stereo not drawn) | . | 7.1µM* | 3.2µM* | . | 2%
Cc1ccc(-n2c([C@@H]3C[C@H]3c3ccccc3)n[nH]c2=S)cc1 | -1 | ? | 2.8µM* | -1 | 4%
CC(C)NC(=O)CC(c1ccccc1)c1cc(Br)ccc1O (stereo not drawn) | -28 | -9% | 20% | -21 | -12%
O=C1NC(=S)S/C1=C/c1ccc(N2CCOCC2)o1 | -27 | ? | 1% | ? | -55%
COc1ccc(NC(=S)NCC2CCCO2)c(OC)c1 (stereo not drawn) | 4 | 1% | -39% | 3 | 0%
c1ccc(CCSc2nccn2-c2ccccc2)cc1 | -16 | -6% | 10µM* | -24 | -5%
Cc1ccc(-n2c(C)cc(C(=O)CSc3nncs3)c2C)cc1 | -5 | -8% | -4% | -22 | -14%
CC(C)CN(CC(C)C)C(=O)CCCC(=O)N(CC(C)C)CC(C)C | 2 | -11% | 9% | -2 | 5%
CC(NC(=S)NC1CCCCC1)c1ccc(C(C)(C)C)cc1 (stereo not drawn) | -16 | 2µM* | 1.6µM* | 17 | -1%
CSc1ccc(C(=O)NC2CCSc3ccccc32)cc1 (stereo not drawn) | 2 | -3% | -10% | 2 | -3%
Nc1ccc(C(=O)Nc2ccc(Nc3ccncc3)cc2)c([N+](=O)[O-])c1 | -7 | . | . | 2 | .
SMILES | CtBP-E1A inh | Gal4-VP16 FLuc | RORg inh | Six1-Eya2 inh | PKM2 act
CN(C)CCCNC(=O)c1ccc(/C=N/O)nc1 | ? | 17% | -26% | ? | 1%
COc1cccc(C(=O)NC2=NCCS2)c1 | 2 | ? | 10µM* | 6 | -13%
CCOc1ccc2[nH]c3c(NCCC(C)C)ncnc3c2c1 | -14 | 4.5µM* | ? | -13 | .
COc1ccc(C(=O)CC(=O)c2ccccc2O)cc1 | -5 | 6.3µM* | 7.9µM* | -6 | 4%
Cc1ccc(S(=O)(=O)NCC(=O)NCC(=O)OCc2c(F)cccc2Cl)cc1 | -17 | -2% | 23% | 0 | 35µM*
CC1=C(C(=O)N2CCOCC2)CC(CC(=O)NC2CCCCC2)C(=O)N1Cc1ccccc1 (stereo not drawn) | 0 | . | . | 2 | .
O=C1CC(c2ccccc2)NC(=S)N1 (stereo not drawn) | 5 | . | . | -2 | .
FC(F)(F)c1ccccc1/C=N/n1c(COc2ccccc2)n[nH]c1=S | 0 | 10µM* | 5.6µM* | 4 | .
c1csc(-c2nn3cnnc3c3ccccc23)c1 | ? | 3% | 1% | -16 | 3%
O=C(NNC(=O)c1ccc2nonc2c1)Nc1ccc(Cl)cc1 | -1 | 5% | -2% | -4 | 0%
CC(/C=N/n1c(-c2ccco2)n[nH]c1=S)=C\c1ccco1 | -1 | ? | ? | -5 | -6%
S=c1c2c(nc3nc[nH]n13)CCC2 | . | 0.89µM* | ? | -13 | -14%
Cc1cn(CC(=O)NCCN2CCOCC2)c(=O)[nH]c1=O | 6 | . | . | 2 | .
Cc1onc(-c2ccccc2)c1C(=O)N/N=C(\N)COc1ccc(Cl)cc1 | -8 | 1.3µM* | 1µM* | -4 | 1%
COc1ccccc1C/C(N)=N/OC(=O)c1ccc2c(c1)OCO2 | . | ? | 0.89µM* | 6 | .
Clc1ccc(-c2cn(-c3nc4ccccc4s3)nn2)cc1 | 6 | . | . | -9 | .
COc1ccc(-c2cc(NCCc3ccncc3)n3ncnc3n2)cc1 | -12 | ? | 4% | -1 | 2%
O=C(Nc1ccccc1Br)c1c(F)cccc1Cl | 0 | -1% | 16% | 5 | 8%
Cn1nc(C(C)(C)C)c(NC(=O)c2cccs2)c1C(C)(C)C | 10 | 2% | 5% | -24 | -8%
COc1ccc(NC2=NCC(Cc3ccc(Br)cc3)S2)cc1 (stereo not drawn) | -27 | 3.5µM* | ? | -5 | 4%
N#CCSc1nc2ccccc2c(=O)n1CC1CCCC1 | . | -12% | -11% | 7 | 1%
O=c1c2ccccc2ncn1CCCOc1ccccc1[N+](=O)[O-] | 3 | 16% | 13% | -1 | 2%
CN1CCN(c2ccc(S(=O)(=O)N3CCCCC3)cc2NC(=O)c2ccc3ccccc3c2)CC1 | -19 | 8.9µM* | 11µM* | -17 | -1%
O=C(Nc1nccs1)c1cc(-c2ccccc2)nc2ccccc12 | 1 | ? | 11µM* | -12 | -3%
O=C(CSc1nnc(-c2ccc(F)cc2)c2ccccc12)NCC1CCCO1 (stereo not drawn) | -14 | 6% | -19% | -2 | -1%
Cc1ccc(NC(=S)/N=C(\N)Nc2nc(C)c3cc(C)c(C)cc3n2)cc1C | -8 | 5µM* | 2.2µM* | -15 | -5%
CCN(CC)CCCNc1nc(-n2nc(C)cc2C)nc2sc3c(c12)CC(C)(C)OC3 | -11 | ? | 13µM* | 1 | -10%

High-throughput results from PubChem BioAssay.
